# PubChem BioAssay (NCI)
# About 79,000 compounds went through this panel and 15% of them were active in at least one assay; those are over-represented in the sample as a whole. Calls of active or inactive are those of the source. Cut-off read from the data, not from the text of the source: active = growth inhibition above about 70%; inactive = the rest.
# Assays:
# [1] = NCI Yeast Anticancer Drug Screen. Data for the rad52 strain (AID 147);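 note: 0% = growth of vehicle-treated control cultures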; settings: S. cerevisiae rad52 mutant growth inhibition, stronger effect = higher value
# In short: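 Compounds are applied to a genetically defined yeast strain lacking normal DNA damage repair, and inhibition of growth is expressed relative to cultures given vehicle only.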
# [2] = NCI Yeast Anticancer Drug Screen. Data for the wt1 strain (AID 149);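 note: 0% = growth of vehicle-treated wt1 cultures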; settings: S. cerevisiae wt1 strain (SPY 50644) growth inhibition, stronger effect = higher value
# In short: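 Each compound is tested on wt1 yeast and the loss of growth versus vehicle gives the inhibition value.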
# [3] = NCI Yeast Anticancer Drug Screen. Data for the rad50EPP+ strain (AID 151);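 note: 0% = growth of vehicle-treated control cultures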; settings: S. cerevisiae rad50 mutant strain, stronger effect = higher value
# In short: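 Compounds were applied to the rad50EPP+ yeast strain, which bears a defined DNA repair alteration, and growth inhibition was determined relative to vehicle-treated cultures.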
# [4] = NCI Yeast Anticancer Drug Screen. Data for the rad50 strain (AID 155);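 note: 0% = growth of vehicle-only cultures of the same strain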; settings: S. cerevisiae rad50 strain growth inhibition, stronger effect = higher value
# In short: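 Vehicle-treated cultures provide the reference for the growth inhibition reported for compound-exposed, repair-deficient yeast.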
# [5] = NCI Yeast Anticancer Drug Screen. Data for the mec2-1 strain (AID 157); settings: S. cerevisiae mec2-1 strain, stronger effect = higher value
# In short: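 Strain: mec2-1 (DNA repair/cell cycle alteration). Compound exposure, then growth measured; inhibition expressed relative to vehicle.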
# [6] = NCI Yeast Anticancer Drug Screen. Data for the rad14 strain (AID 159);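 note: 0% = growth of vehicle-treated control cultures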; settings: S. cerevisiae rad14 strain growth inhibition, stronger effect = higher value
# In short: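 Inhibition of growth is reported for a repair-deficient yeast mutant following compound treatment, calculated relative to cultures that received vehicle.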
# [7] = NCI Yeast Anticancer Drug Screen. Data for the sgs1 mgt1 strain (AID 161);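 note: 0% = growth of cultures given vehicle only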; settings: S. cerevisiae sgs1 mgt1 strain, stronger effect = higher value
# In short: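 Read-out: growth inhibition vs vehicle controls. Cells: mutant yeast strain deficient in DNA damage repair.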
# [8] = NCI Yeast Anticancer Drug Screen. Data for the CLN2oe strain (AID 163);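 note: 0% = growth of vehicle-only control cultures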; settings: S. cerevisiae CLN2oe strain, stronger effect = higher value
# In short: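 Growth of a genetically modified yeast strain is measured after compound exposure and compared with cultures given vehicle alone.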
# [9] = NCI Yeast Anticancer Drug Screen. Data for the cln2 rad14 strain (AID 165);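 note: 0% = growth equal to vehicle treated cultures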; settings: S. cerevisiae cln2 rad14 strain, stronger effect = higher value
# In short: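 Compounds are applied to the cln2 rad14 yeast strain, and growth is then compared with that of vehicle-treated cultures to give inhibition.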
# [10] = NCI Yeast Anticancer Drug Screen. Data for the bub3 strain (AID 167); settings: S. cerevisiae bub3 mutant strain, stronger effect = higher value
# In short: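 Mutant yeast screening strain plus compound; vehicle-treated cultures serve as the 0% inhibition reference.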
# [11] = NCI Yeast Anticancer Drug Screen. Data for the wt2 strain (AID 169); settings: S. cerevisiae wt2 strain growth inhibition, stronger effect = higher value
# In short: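 This strain belongs to a panel of yeast strains with defined genetic alterations in DNA damage repair or cell cycle control. Compounds are applied, and growth inhibition is measured against vehicle-treated cultures.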
# [12] = NCI Yeast Anticancer Drug Screen. Data for the mlh1 strain (AID 171);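 note: 0% = growth of vehicle-treated control cultures of the same strain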; settings: S. cerevisiae mlh1 strain growth inhibition, stronger effect = higher value
# In short: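 Growth of the mutant yeast strain after compound exposure, expressed as inhibition relative to vehicle-only controls.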
# [13] = NCI Yeast Anticancer Drug Screen. Data for the sgs1 strain (AID 173);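 note: 0% = growth of vehicle-only control cultures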; settings: S. cerevisiae sgs1 mutant, stronger effect = higher value
# In short: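 Growth of a yeast strain bearing a defined genetic alteration is measured after compound treatment. Inhibition is expressed relative to vehicle-only controls.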
# [14] = NCI Yeast Anticancer Drug Screen. Data for the mlh1 rad18 strain (AID 175); settings: S. cerevisiae mlh1 rad18 strain growth inhibition, stronger effect = higher value
# In short: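 Read-out is yeast growth inhibition, calculated against vehicle-only controls. The compound was applied to a strain engineered with DNA damage repair alterations.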
# [15] = NCI Yeast Anticancer Drug Screen. Data for the rad18 strain (AID 177); settings: S. cerevisiae rad18 mutant growth inhibition, stronger effect = higher value
# In short: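 Growth of the mutant yeast strain after compound exposure, normalised to vehicle-only cultures.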
# [16] = at 5.0 µM (retest, dose inferred, filed as 0.5)
# [17] = at 50.0 µM (retest, dose inferred, filed as 5.0)
smiles,measurement,setting,value
O=C(Oc1ccc2c(c1)CN(Cc1ccccc1)CO2)c1ccccc1,growth inhibition,[1]; at 1.2 µM,-3% (inactive)
same,growth inhibition,[1]; at 3.7 µM,4% (inactive)
same,growth inhibition,[1]; at 11.0 µM,8% (inactive)
same,growth inhibition,[1]; at 33.0 µM,18% (inactive)
same,growth inhibition,[1]; at 100.0 µM,38% (inactive)
same,growth inhibition,[2]; at 1.2 µM,2% (inactive)
same,growth inhibition,[2]; at 3.7 µM,4% (inactive)
same,growth inhibition,[2]; at 11.0 µM,8% (inactive)
same,growth inhibition,[2]; at 33.0 µM,13% (inactive)
same,growth inhibition,[2]; at 100.0 µM,10% (inactive)
same,growth inhibition,[3]; at 1.2 µM,-4% (inactive)
same,growth inhibition,[3]; at 3.7 µM,-3% (inactive)
same,growth inhibition,[3]; at 11.0 µM,4% (inactive)
same,growth inhibition,[3]; at 33.0 µM,6% (inactive)
same,growth inhibition,[3]; at 100.0 µM,22% (inactive)
same,growth inhibition,[4]; at 1.2 µM,2% (inactive)
same,growth inhibition,[4]; at 3.7 µM,2% (inactive)
same,growth inhibition,[4]; [16],-1% (inactive)
same,growth inhibition,[4]; at 11.0 µM,17% (inactive)
same,growth inhibition,[4]; at 33.0 µM,4% (inactive)
same,growth inhibition,[4]; [17],46% (inactive)
same,growth inhibition,[4]; at 50.0 µM,79.2% (active)
same,growth inhibition,[4]; at 100.0 µM,32% (inactive)
same,growth inhibition,[5]; at 1.2 µM,-2% (inactive)
same,growth inhibition,[5]; at 3.7 µM,0% (inactive)
same,growth inhibition,[5]; [16],-15% (inactive)
same,growth inhibition,[5]; at 11.0 µM,3% (inactive)
same,growth inhibition,[5]; at 33.0 µM,8% (inactive)
same,growth inhibition,[5]; [17],3% (inactive)
same,growth inhibition,[5]; at 50.0 µM,25.1% (inactive)
same,growth inhibition,[5]; at 100.0 µM,26% (inactive)
same,growth inhibition,[6]; at 1.2 µM,4% (inactive)
same,growth inhibition,[6]; at 3.7 µM,11% (inactive)
same,growth inhibition,[6]; at 11.0 µM,24% (inactive)
same,growth inhibition,[6]; at 33.0 µM,40% (inactive)
same,growth inhibition,[6]; at 100.0 µM,87% (active)
same,growth inhibition,[7]; [16],19% (inactive)
same,growth inhibition,[7]; [17],40% (inactive)
same,growth inhibition,[7]; at 50.0 µM,77.2% (active)
same,growth inhibition,[8]; at 1.2 µM,-5% (inactive)
same,growth inhibition,[8]; at 3.7 µM,-5% (inactive)
same,growth inhibition,[8]; at 11.0 µM,-1% (inactive)
same,growth inhibition,[8]; at 33.0 µM,16% (inactive)
same,growth inhibition,[8]; at 100.0 µM,42% (inactive)
same,growth inhibition,[9]; [16],-16% (inactive)
same,growth inhibition,[9]; [17],39% (inactive)
same,growth inhibition,[9]; at 50.0 µM,21.9% (inactive)
same,growth inhibition,[10]; at 1.2 µM,-4% (inactive)
same,growth inhibition,[10]; at 3.7 µM,-2% (inactive)
same,growth inhibition,[10]; [16],-6% (inactive)
same,growth inhibition,[10]; at 11.0 µM,-29% (inactive)
same,growth inhibition,[10]; at 33.0 µM,31% (inactive)
same,growth inhibition,[10]; [17],46% (inactive)
same,growth inhibition,[10]; at 50.0 µM,72.7% (active)
same,growth inhibition,[10]; at 100.0 µM,35% (inactive)
same,growth inhibition,[11]; at 1.2 µM,-1% (inactive)
same,growth inhibition,[11]; at 3.7 µM,3% (inactive)
same,growth inhibition,[11]; at 11.0 µM,7% (inactive)
same,growth inhibition,[11]; at 33.0 µM,23% (inactive)
same,growth inhibition,[11]; at 100.0 µM,40% (inactive)
same,growth inhibition,[12]; at 1.2 µM,6% (inactive)
same,growth inhibition,[12]; at 3.7 µM,3% (inactive)
same,growth inhibition,[12]; at 11.0 µM,7% (inactive)
same,growth inhibition,[12]; at 33.0 µM,4% (inactive)
same,growth inhibition,[12]; at 100.0 µM,37% (inactive)
same,growth inhibition,[13]; at 1.2 µM,4% (inactive)
same,growth inhibition,[13]; at 3.7 µM,9% (inactive)
same,growth inhibition,[13]; at 11.0 µM,17% (inactive)
same,growth inhibition,[13]; at 33.0 µM,42% (inactive)
same,growth inhibition,[13]; at 100.0 µM,70% (active)
same,growth inhibition,[14]; [16],-9% (inactive)
same,growth inhibition,[14]; [17],49% (inactive)
same,growth inhibition,[14]; at 50.0 µM,83% (active)
same,growth inhibition,[15]; at 1.2 µM,17% (inactive)
same,growth inhibition,[15]; at 3.7 µM,15% (inactive)
same,growth inhibition,[15]; at 11.0 µM,19% (inactive)
same,growth inhibition,[15]; at 33.0 µM,28% (inactive)
same,growth inhibition,[15]; at 100.0 µM,72% (active)
